Assay results: the supplement of paper PMC10849652
The full data set covers some 8,800 targets. This sample favours those with a hit. About 0.5% of all pairs of compound and target were hits. Unmarked numbers belong to inactive results.

Columns and labels:
Experiment in all cases: log2 fold change, soluble protein after heating vs DMSO (PISA); higher = thermal stabilisation; K562 lysate, 10 uM; active = over 0.2 and 3.5 SD of the protein, either way, in both replicates (recomputed)
[1] = compound: Cc1cn(-c2cc(NC(=O)c3ccc(C)c(Nc4nccc(-c5cccnc5)n4)c3)cc(C(F)(F)F)c2)cn1 [nilotinib]
Method in brief: (§1)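 K562 pellets were dounce-homogenised in PBS pH 7.4 containing 1 mM MgCl2, and the crude extract, at 1 mg/mL protein, was exposed to 10 μM compound for 30 min. Aliquots were heated for 3 min across 48°C-58°C, pooled, brought to 0.5% NP-40 at 4°C and spun at 21,000xg for 90 min, with the supernatant taken as soluble protein. TMTpro 16plex LC-MS/MS with equalised channel sums quantified that protein. Values are log-two fold changes in thermal stability relative to solvent controls, taken from duplicates.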

[2] = compound: Cc1nc(Nc2n[nH]c3c2CN(C(=O)N[C@H](CN(C)C)c2ccccc2)C3(C)C)c2sccc2n1
Method in brief: as §1

[3] = compound: Cc1nc(Nc2ncc(C(=O)Nc3c(C)cccc3Cl)s2)cc(N2CCN(CCO)CC2)n1 [dasatinib]
Method in brief: as §1

[4] = compound: Cc1ncc(-c2ccnc(Nc3ccc(S(C)(=O)=O)cc3)n2)n1C(C)C
Method in brief: as §1

[5] = compound: Cn1cc(-c2ccc3c(c2)CCN3C(=O)Cc2cccc(C(F)(F)F)c2)c2c(N)ncnc21
Method in brief: as §1

[6] = compound: Cn1cc(CNCC2CCN(c3ncc(C(=O)NO)cn3)CC2)c2ccccc21 [quisinostat]
Method in brief: as §1

[7] = compound: Cn1cncc1[C@@](N)(c1ccc(Cl)cc1)c1ccc2c(c1)c(-c1cccc(Cl)c1)cc(=O)n2C [tipifarnib]
Method in brief: as §1

[8] = compound: NC(=O)Nc1cc(-c2cccc(F)c2)sc1C(=O)N[C@H]1CCCNC1
Method in brief: as §1

[9] = compound: NC(=O)c1cnc(N[C@@H]2CCCC[C@@H]2N)nc1Nc1cccc(-n2nccn2)c1
Method in brief: as §1

[10] = compound: NC1(c2ccc(-c3nc4ccn5c(=O)[nH]nc5c4cc3-c3ccccc3)cc2)CCC1
Method in brief: as §1

[11] = compound: NCC(=O)Nc1ccc(-n2nc(C(F)(F)F)cc2-c2ccc3c(ccc4ccccc43)c2)cc1
Method in brief: as §1

[12] = compound: O=C(CCCCCCC(=O)Nc1ccccc1)NO [vorinostat]
Method in brief: as §1

[13] = compound: O=C(O)c1ccc2c(c1)nc(Nc1cccc(Cl)c1)c1ccncc12 [silmitasertib]
Method in brief: as §1

[14] = compound: O=C1NC(=O)C(c2cnc3ccccn23)=C1c1cn2c3c(cc(F)cc13)CN(C(=O)N1CCCCC1)CC2
Method in brief: as §1

[15] = compound: c1cn2cc(-c3ccc4cn[nH]c4c3)nc(Nc3ccc(N4CCOCC4)cc3)c2n1 [entospletinib]
Method in brief: as §1

UniProt P54278, sequence (P54278 whole entry, looked up): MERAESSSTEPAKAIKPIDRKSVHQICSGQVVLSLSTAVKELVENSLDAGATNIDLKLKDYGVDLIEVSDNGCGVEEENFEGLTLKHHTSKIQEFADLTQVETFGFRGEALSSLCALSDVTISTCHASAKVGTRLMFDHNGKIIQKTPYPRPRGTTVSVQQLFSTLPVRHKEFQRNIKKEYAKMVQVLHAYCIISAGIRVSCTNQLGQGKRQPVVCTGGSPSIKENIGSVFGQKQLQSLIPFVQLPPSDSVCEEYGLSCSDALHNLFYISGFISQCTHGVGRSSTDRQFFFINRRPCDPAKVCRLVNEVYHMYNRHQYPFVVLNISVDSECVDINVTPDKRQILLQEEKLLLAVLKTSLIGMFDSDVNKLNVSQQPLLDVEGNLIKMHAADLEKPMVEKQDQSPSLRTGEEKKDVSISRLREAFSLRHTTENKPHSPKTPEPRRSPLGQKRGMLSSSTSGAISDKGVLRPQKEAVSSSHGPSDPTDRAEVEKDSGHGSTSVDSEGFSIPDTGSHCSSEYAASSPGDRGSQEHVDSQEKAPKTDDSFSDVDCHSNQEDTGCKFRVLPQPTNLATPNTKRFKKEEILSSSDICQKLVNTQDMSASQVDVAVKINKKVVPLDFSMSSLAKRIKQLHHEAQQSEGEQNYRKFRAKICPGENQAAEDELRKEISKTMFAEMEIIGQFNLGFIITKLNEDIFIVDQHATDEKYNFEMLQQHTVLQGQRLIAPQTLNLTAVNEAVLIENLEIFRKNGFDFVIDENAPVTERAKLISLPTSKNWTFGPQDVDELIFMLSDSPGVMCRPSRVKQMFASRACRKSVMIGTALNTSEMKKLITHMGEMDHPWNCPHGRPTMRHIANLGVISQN
UniProt Q9UNP9, sequence (Q9UNP9 whole entry, looked up): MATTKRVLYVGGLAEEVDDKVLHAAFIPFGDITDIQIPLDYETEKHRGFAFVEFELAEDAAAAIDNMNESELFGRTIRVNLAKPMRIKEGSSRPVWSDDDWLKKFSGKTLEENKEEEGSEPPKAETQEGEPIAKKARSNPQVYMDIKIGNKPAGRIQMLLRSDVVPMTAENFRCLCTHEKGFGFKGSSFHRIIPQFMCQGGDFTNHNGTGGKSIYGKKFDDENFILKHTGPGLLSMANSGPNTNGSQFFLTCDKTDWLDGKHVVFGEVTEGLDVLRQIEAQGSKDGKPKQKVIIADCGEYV
UniProt Q13492, sequence (Q13492 whole entry, looked up): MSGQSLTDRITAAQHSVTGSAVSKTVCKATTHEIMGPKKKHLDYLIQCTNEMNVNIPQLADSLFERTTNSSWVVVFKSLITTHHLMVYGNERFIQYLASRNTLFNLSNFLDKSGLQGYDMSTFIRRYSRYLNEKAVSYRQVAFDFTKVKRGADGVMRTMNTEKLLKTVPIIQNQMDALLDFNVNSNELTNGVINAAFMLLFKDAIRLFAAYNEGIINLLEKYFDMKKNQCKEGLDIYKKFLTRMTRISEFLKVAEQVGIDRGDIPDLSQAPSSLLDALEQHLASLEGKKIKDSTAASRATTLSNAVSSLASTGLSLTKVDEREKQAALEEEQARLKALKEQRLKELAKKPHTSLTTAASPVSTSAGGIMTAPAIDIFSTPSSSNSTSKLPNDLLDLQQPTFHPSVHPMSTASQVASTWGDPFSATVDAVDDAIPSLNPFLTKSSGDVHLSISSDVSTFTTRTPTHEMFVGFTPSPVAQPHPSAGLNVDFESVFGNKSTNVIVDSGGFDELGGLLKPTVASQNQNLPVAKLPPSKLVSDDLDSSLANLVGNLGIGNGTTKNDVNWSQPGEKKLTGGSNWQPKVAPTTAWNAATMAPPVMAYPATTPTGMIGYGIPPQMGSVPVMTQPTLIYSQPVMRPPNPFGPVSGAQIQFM
UniProt O00459, sequence (O00459 whole entry, looked up): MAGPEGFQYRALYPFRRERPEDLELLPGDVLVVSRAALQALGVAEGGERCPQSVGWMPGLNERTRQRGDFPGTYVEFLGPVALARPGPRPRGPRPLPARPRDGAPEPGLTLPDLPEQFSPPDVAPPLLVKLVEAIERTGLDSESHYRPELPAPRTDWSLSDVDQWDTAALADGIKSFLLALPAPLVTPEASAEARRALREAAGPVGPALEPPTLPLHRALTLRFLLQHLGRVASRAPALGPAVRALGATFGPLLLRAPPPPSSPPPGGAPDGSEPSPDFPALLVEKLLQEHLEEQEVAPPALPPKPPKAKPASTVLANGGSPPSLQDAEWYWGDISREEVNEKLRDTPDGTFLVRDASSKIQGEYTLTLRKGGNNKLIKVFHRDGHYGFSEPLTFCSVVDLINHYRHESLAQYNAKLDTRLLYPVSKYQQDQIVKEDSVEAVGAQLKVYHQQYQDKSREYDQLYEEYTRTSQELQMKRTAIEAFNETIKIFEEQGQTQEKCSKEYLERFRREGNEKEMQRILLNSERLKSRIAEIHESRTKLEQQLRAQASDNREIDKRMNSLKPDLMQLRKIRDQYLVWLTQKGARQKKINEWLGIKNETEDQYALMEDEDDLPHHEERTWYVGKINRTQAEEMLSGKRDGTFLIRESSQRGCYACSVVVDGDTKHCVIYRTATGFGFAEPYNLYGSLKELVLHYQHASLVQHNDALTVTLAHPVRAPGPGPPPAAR
UniProt P28340, sequence (P28340 whole entry, looked up): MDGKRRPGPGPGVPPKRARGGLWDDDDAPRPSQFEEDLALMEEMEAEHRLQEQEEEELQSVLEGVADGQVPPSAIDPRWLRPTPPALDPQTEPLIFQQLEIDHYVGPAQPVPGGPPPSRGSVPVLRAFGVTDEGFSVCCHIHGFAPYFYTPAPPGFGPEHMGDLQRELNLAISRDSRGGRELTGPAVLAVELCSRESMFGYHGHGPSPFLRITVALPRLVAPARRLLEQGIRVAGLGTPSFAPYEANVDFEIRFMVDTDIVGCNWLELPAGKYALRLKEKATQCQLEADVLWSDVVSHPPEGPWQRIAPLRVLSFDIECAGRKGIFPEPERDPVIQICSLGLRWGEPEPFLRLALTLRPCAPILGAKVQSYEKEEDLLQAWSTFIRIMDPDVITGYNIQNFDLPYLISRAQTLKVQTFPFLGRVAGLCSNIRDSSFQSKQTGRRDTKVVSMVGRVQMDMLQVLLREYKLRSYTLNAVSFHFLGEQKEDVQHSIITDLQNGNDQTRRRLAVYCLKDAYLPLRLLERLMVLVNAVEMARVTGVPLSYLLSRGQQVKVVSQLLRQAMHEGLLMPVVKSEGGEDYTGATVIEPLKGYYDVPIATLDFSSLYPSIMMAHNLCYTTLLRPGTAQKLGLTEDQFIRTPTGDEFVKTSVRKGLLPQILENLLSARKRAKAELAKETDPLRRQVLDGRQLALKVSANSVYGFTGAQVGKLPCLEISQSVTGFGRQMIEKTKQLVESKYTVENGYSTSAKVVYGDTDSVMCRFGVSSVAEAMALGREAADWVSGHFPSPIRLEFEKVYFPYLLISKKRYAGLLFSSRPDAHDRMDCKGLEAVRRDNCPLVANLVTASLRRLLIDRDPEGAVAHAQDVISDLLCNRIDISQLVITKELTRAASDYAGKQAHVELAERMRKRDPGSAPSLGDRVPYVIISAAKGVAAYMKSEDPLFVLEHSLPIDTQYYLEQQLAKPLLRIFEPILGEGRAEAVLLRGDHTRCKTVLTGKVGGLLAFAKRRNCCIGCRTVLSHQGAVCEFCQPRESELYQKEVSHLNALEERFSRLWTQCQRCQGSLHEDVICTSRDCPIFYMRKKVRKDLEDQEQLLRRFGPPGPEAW
UniProt P53609, sequence (P53609 whole entry, looked up): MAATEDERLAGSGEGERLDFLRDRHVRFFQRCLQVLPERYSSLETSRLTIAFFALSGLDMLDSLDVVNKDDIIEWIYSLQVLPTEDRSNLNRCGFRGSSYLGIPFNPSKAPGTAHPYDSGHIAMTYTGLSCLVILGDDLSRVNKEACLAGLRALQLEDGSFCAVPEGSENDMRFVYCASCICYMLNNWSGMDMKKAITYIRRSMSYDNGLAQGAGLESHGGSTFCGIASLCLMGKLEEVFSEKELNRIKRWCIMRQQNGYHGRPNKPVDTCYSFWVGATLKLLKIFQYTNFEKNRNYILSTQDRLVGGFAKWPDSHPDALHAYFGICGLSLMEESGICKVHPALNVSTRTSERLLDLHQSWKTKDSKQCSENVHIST
UniProt Q8NEB9, sequence (Q8NEB9 whole entry, looked up): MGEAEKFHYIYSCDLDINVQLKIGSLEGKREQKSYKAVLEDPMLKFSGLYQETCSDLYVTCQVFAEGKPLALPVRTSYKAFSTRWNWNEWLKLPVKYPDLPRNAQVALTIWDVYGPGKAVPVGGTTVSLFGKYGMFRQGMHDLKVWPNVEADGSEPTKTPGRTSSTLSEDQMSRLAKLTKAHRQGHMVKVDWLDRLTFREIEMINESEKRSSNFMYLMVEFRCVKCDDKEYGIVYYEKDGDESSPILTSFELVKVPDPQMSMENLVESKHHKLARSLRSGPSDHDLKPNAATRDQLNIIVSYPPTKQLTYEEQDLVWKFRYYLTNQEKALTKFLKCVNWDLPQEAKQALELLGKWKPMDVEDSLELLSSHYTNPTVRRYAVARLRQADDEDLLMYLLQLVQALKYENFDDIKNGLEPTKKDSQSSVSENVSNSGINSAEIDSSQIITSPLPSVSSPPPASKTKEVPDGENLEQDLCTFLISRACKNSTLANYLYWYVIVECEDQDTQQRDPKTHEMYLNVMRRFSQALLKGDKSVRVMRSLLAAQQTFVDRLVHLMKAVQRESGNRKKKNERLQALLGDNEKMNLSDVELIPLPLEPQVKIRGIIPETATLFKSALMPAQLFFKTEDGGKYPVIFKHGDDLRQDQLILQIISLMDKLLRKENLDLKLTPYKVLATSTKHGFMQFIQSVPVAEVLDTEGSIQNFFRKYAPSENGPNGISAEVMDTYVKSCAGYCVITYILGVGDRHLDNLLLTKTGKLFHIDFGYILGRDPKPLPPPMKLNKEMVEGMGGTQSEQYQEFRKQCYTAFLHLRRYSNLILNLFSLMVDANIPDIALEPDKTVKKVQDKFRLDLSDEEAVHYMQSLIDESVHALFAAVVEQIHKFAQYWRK

PICALM (UniProt Q13492) showed a log2 fold change [1] of -0.012, a log2 fold change [2] of -0.01 and a log2 fold change [3] of -0.036. For the same target, the log2 fold change [4] was -0.009, the log2 fold change [5] was 0.001 and the log2 fold change [6] was -0.003. It also gave a log2 fold change [7] of -0.042, a log2 fold change [8] of -0.018 and a log2 fold change [9] of 0.012. For the same target, the log2 fold change [10] was 0.007, the log2 fold change [11] was 0.02 and the log2 fold change [12] was 0.048. For the same target, the log2 fold change [13] was 0.003, the log2 fold change [14] was -0.019 and the log2 fold change [15] was -0.005.

In the case of POLR2G (UniProt P62487), the log2 fold change [1] is reported as 0.01, the log2 fold change [2] is reported as -0.02 and the log2 fold change [3] is reported as -0.024. For the same target, the log2 fold change [4] was 0.007, the log2 fold change [5] was 0 and the log2 fold change [6] was 0.01. It also gave a log2 fold change [7] of 0.007, a log2 fold change [8] of 0.001 and a log2 fold change [9] of 0.011. It also gave a log2 fold change [10] of -0.016, a log2 fold change [11] of 0.001 and a log2 fold change [12] of 0.116. For the same target, the log2 fold change [13] was -0.043, the log2 fold change [14] was -0.03 and the log2 fold change [15] was 0.014.

Target PPIE (UniProt Q9UNP9) has a log2 fold change [1] of -0.027, a log2 fold change [2] of 0.017 and a log2 fold change [3] of -0.017. For the same target, the log2 fold change [4] was -0.01, the log2 fold change [5] was -0.016 and the log2 fold change [6] was -0.091. It also gave a log2 fold change [7] of -0.003, a log2 fold change [8] of -0.018 and a log2 fold change [9] of 0.04. It also gave a log2 fold change [10] of -0.034, a log2 fold change [11] of 0.024 and a log2 fold change [12] of 0.096. The log2 fold change [13] was 0.035, the log2 fold change [14] was -0.045 and the log2 fold change [15] was -0.036.

With PLA2G4B isoform 6 (UniProt P0C869) the log2 fold change [1] was -0.177, the log2 fold change [2] was 0.259 and the log2 fold change [3] was -0.1. For the same target, the log2 fold change [4] was -0.326, the log2 fold change [5] was -0.047 and the log2 fold change [6] was -0.671 (active). The log2 fold change [7] was 0.022, the log2 fold change [8] was 0.158 and the log2 fold change [9] was 0.006. For the same target, the log2 fold change [10] was -0.073, the log2 fold change [11] was -0.008 and the log2 fold change [12] was 0.002. The log2 fold change [13] was -0.017, the log2 fold change [14] was 0.264 and the log2 fold change [15] was 0.06.

POLD1 (UniProt P28340) showed a log2 fold change [1] of 0.029, a log2 fold change [2] of -0.004 and a log2 fold change [3] of -0.023. For the same target, the log2 fold change [4] was -0.011, the log2 fold change [5] was 0.011 and the log2 fold change [6] was 0.01. It also gave a log2 fold change [7] of -0.011, a log2 fold change [8] of 0.015 and a log2 fold change [9] of 0.006. The log2 fold change [10] was 0.003, the log2 fold change [11] was 0.016 and the log2 fold change [12] was -0.245 (active). The log2 fold change [13] was 0.016, the log2 fold change [14] was 0.005 and the log2 fold change [15] was -0.009.

PIK3R2 (UniProt O00459) showed a log2 fold change [1] of 0.007, a log2 fold change [2] of -0.006 and a log2 fold change [3] of -0.023. It also gave a log2 fold change [4] of 0.003, a log2 fold change [5] of -0.008 and a log2 fold change [6] of -0.04. The log2 fold change [7] was -0.001, the log2 fold change [8] was 0.031 and the log2 fold change [9] was 0.017. It also gave a log2 fold change [10] of 0.263, a log2 fold change [11] of -0.007 and a log2 fold change [12] of -0.245. For the same target, the log2 fold change [13] was 0.201, the log2 fold change [14] was -0.029 and the log2 fold change [15] was -0.092.

For PIK3C3 (UniProt Q8NEB9), the log2 fold change [1] was -0.001, the log2 fold change [2] was -0.011 and the log2 fold change [3] was -0.05. The log2 fold change [4] was 0.062, the log2 fold change [5] was -0.025 and the log2 fold change [6] was -0.022. The log2 fold change [7] was -0.054, the log2 fold change [8] was 0.027 and the log2 fold change [9] was 0.04. For the same target, the log2 fold change [10] was -0.008, the log2 fold change [11] was -0.04 and the log2 fold change [12] was -0.066. For the same target, the log2 fold change [13] was 0.037, the log2 fold change [14] was 0.019 and the log2 fold change [15] was -0.014.

In the case of PDF (UniProt Q9HBH1), the log2 fold change [1] is reported as 0.014, the log2 fold change [2] is reported as 0.002 and the log2 fold change [3] is reported as -0.037. It also gave a log2 fold change [4] of 0.02, a log2 fold change [5] of 0.067 and a log2 fold change [6] of -0.064. It also gave a log2 fold change [7] of -0.012, a log2 fold change [8] of 0.022 and a log2 fold change [9] of -0.034. The log2 fold change [10] was 0.056, the log2 fold change [11] was -0.095 and the log2 fold change [12] was -0.232. The log2 fold change [13] was 0.044, the log2 fold change [14] was 0 and the log2 fold change [15] was -0.004.

With PMS2 (UniProt P54278) the log2 fold change [1] was -0.024, the log2 fold change [2] was -0.021 and the log2 fold change [3] was -0.1. It also gave a log2 fold change [4] of 0.039, a log2 fold change [5] of 0.047 and a log2 fold change [6] of -0.011. It also gave a log2 fold change [7] of -0.078, a log2 fold change [8] of 0.043 and a log2 fold change [9] of 0. The log2 fold change [10] was -0.006, the log2 fold change [11] was 0.064 and the log2 fold change [12] was -0.384 (active). For the same target, the log2 fold change [13] was 0.026, the log2 fold change [14] was 0.027 and the log2 fold change [15] was 0.001.

In the case of PHKG2 (UniProt P15735), the log2 fold change [1] is reported as -0.022, the log2 fold change [2] is reported as 0.598 (active) and the log2 fold change [3] is reported as -0.03. It also gave a log2 fold change [4] of 0.046, a log2 fold change [5] of 0.037 and a log2 fold change [6] of -0.069. For the same target, the log2 fold change [7] was 0.038, the log2 fold change [8] was 0.979 (active) and the log2 fold change [9] was -0.042. For the same target, the log2 fold change [10] was -0.073, the log2 fold change [11] was -0.029 and the log2 fold change [12] was 0.013. The log2 fold change [13] was 0.008, the log2 fold change [14] was -0.022 and the log2 fold change [15] was 0.026.

For PGGT1B (UniProt P53609), the log2 fold change [1] was 0.01, the log2 fold change [2] was -0.005 and the log2 fold change [3] was 0.005. It also gave a log2 fold change [4] of -0.03, a log2 fold change [5] of 0.048 and a log2 fold change [6] of 0.066. For the same target, the log2 fold change [7] was 0.208, the log2 fold change [8] was 0.018 and the log2 fold change [9] was -0.037. It also gave a log2 fold change [10] of 0.047, a log2 fold change [11] of -0.038 and a log2 fold change [12] of 0.08. For the same target, the log2 fold change [13] was 0.109, the log2 fold change [14] was -0.029 and the log2 fold change [15] was -0.054.
